# Shown are actives, neighbours in structure and some others; about 2.8% of the full set was active somewhere.
# Giardia kill – Small Molecules that selectively kill Giardia lamblia: qHTS; Giardia lamblia trophozoite viability; AID 540267, 2011; 340,000 compounds, 0.15% hits; activity change, % at 7.66 µM, hits read low; in the data active means activity change below about -80%; inconclusive means between about -30% and that limit;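 further: parasites exposed to compound for two days anaerobically before the ATP read; on the % scale 0 is the no-effect control and ±100 the full control effect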
#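 ATP-content bioluminescence gauges trophozoite survival. Cells (100/well) receive compound and incubate anaerobically for 48 hrs at 37 deg C; detection reagent follows for 15-30 min at room temperature.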
# B2AR arrestin – qHTS assay of beta-arrestin-biased ligands of beta2-adrenergic receptor; Beta-2 adrenergic receptor (Homo sapiens), P07550; beta-arrestin recruitment to beta2AR, cell-based reporter; Potency, µM (titrated, usually from 46.1 µM), without a hit: at the highest dose activation, actives largely listed as activators; 330,000 compounds, 0.02% hits; active means well fitted activation curve with a large enough effect; inconclusive means small, poorly fitted or top-dose-only effect;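 further: potency means the concentration at half of the fitted maximal effect; 0% = DMSO controls and full agonism = EC100 isoproterenol or metaproterenol; nearly all actives have a fitted effect of over 65% in size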
# Target sequence (P07550 whole entry, looked up): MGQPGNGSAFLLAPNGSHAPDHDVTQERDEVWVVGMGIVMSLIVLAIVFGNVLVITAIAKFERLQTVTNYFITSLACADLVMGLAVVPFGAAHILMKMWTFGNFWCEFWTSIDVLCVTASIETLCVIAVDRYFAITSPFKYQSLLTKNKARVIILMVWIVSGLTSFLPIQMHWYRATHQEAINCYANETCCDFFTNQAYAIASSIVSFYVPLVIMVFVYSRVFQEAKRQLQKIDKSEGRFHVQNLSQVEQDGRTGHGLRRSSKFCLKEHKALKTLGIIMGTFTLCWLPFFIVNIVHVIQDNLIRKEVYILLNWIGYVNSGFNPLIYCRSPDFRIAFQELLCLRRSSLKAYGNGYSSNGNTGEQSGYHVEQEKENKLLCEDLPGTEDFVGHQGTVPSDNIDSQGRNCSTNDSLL
# D3 antag – qHTS of D3 Dopamine Receptor Antagonist: qHTS | 360,000 compounds, 2.5% hits | D3R cells, DiscoveRx beta-arrestin luminescence, antagonist mode; active compounds read low | max response, negative = inhibition, %; in the data active means max response below about -50%; inconclusive means no clear call, values can overlap the other calls; further: on the % scale 0 is the no-effect control and ±100 the full control effect
#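 Cells expressing the human receptor were seeded at 1500 cells/well, incubated overnight at 37 degrees C in 5% CO2, then exposed to library compounds with dopamine controls for 90 minutes at 37 degrees C before luminescent detection.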
# DRD3 agonist – qHTS of D3 Dopamine Receptor Agonist: qHTS | D(3) dopamine receptor (Homo sapiens), P35462 | D3R DiscoveRx beta-arrestin cells, luminescence, 90 min | max activation, % | 410,000 compounds, 0.58% hits; in the data active means max activation above about 30%; further: 0% is about no effect
#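 Agonist mode: compounds and dopamine controls were applied to plated cells for 90 min at 37 degrees C after an overnight attachment at 1500 cells/well. Luminescent read-out followed 30 - 60 minutes at room temperature with DiscoveRx detection reagent.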
# * = called active by the depositor; ? = inconclusive; · = no result given.
SMILES,Giardia kill,B2AR arrestin,D3 antag,DRD3 agonist
O=C(N/N=C/c1ccc([N+](=O)[O-])o1)c1sc2ccccc2c1Cl,-95*,0%,-13,-10
COc1ccc(-c2nc3scc(CCNS(=O)(=O)c4ccc(F)c(C(F)(F)F)c4)n3n2)cc1OC,·,·,·,5
CCC(C)C(NC(=O)OC(C)(C)C)C(=O)NC1COC2CC(n3cc(C)c(=O)[nH]c3=O)OC12 (stereo unspecified),1,·,·,·
COc1ccc(-c2ccc(C(C)=O)cc2)cc1C1C2C=CCCC2(C)C(=O)N1Cc1ccccc1 (stereo unspecified),4,·,·,·
CC(CN1c2ccccc2Sc2ccccc21)N(C)C (stereo unspecified),-1,-1%,-98*,-79
Cc1ccc(C(=O)Nc2ccon2)cc1S(=O)(=O)N1CCOCC1,11,0%,15,32*
OC(COC(c1ccc(F)cc1)c1ccc(F)cc1)CN1CCc2ccccc2C1 (stereo unspecified),4,3%,-18,-6
CCCCCCc1cc2cc(-c3nnc(-c4ccccc4O)o3)c(=O)oc2cc1O,-16,0%,45,15
CC(C)C(=O)Nc1nnc(SCc2cc(=O)n3ccccc3n2)s1,·,·,·,1
CN(CCO)c1cc(Sc2nc3ccccc3s2)c2nonc2c1[N+](=O)[O-],1,3%,-84*,-37
COc1ccc(NC(=O)c2oc3ccccc3c2NC(=O)COc2ccccc2OC)c(OC)c1,0,-1%,-1,58*
O=C1C2CCCCN2C(=O)N1CCCN1CCN(c2ccc(F)cc2)CC1 (stereo unspecified),-8,0%,-57*,-21
CCCCN(CCCN)c1ccc(Br)cn1,-9,·,·,·
CC(C)Sc1nc(N)c2c3c(sc2n1)CN(C)CC3,-1,0%,-58*,-14
O=C(c1ccco1)N1CCN(C/C=C/c2ccccc2)CC1,-4,0%,-109*,-20
CCc1ccc(CN(C(=O)c2cc(=O)c3ccc(C)cc3o2)C2CCS(=O)(=O)C2)cc1 (stereo unspecified),·,·,·,0
O=C(c1cc2ccccc2cc1OCC(O)CN1CCCCC1)N1CCCCC1 (stereo unspecified),28,6%,-85*,-17
O=c1/c(=C/c2ccco2)sc2n1CN(c1ccccc1)CN=2,-18,0%,-17,-7
Oc1ccc(CN2CCCCC2)nc1-c1ccccc1,12,-1%,-52*,13
Cc1cccc(NC(=O)c2cc3c([nH]c2=O)CC(c2ccccc2)CC3=O)c1 (stereo unspecified),·,·,·,-4
CC(C)(C)n1ncc2c(=O)n(CC(=O)Nc3ccc(Cl)cc3)cnc21,-7,0%,-54*,-14
CCOc1ccccc1NC(=O)CCSc1nc2n[nH]c(C)c2c(=N)n1-c1ccccc1Cl,21,-1%,26,30*
CCn1c(SCC(=O)N/N=C/c2ccc(OC)c(OC)c2)nc2ccccc21,-11,0%,16,9
CN1CCN(CCCN2c3ccccc3Sc3ccccc32)CC1,·,·,·,-26
CCOc1ccc(S(=O)(=O)Nc2cc(SCC(=O)O)c(O)c3ccccc23)cc1,-14,0%,-51*,-16
SMILES,Giardia kill,B2AR arrestin,D3 antag,DRD3 agonist
O=C(/C=C/c1ccc(F)cc1)Nc1nc2n(n1)C(c1ccc(Cl)cc1)C=C(c1ccccc1)N2 (stereo unspecified),·,·,·,2
CCC(C)NCCCOc1c(C)cc(C)cc1Br (stereo unspecified),-8,0%,-54*,-4
CC(=O)n1c2ccccc2c2c1c1ccccc1n2C,6,0%,-56*,13
COc1ccc(S(=O)(=O)N2CCCC(C(=O)NCc3ccncc3)C2)cc1Cl (stereo unspecified),16,0%,-71*,-1
CC(C)[C@H](NS(=O)(=O)c1ccccc1)C(=O)OCC(=O)NC(=O)c1cccn1C,-10,0%,-8,5
CCc1ccc(S(=O)(=O)N2c3ccc(C)cc3C3CN(C)CCC32)cc1 (stereo unspecified),-29,0%,?,-20
Cc1cn2c(=O)cc(COc3cccc(NC(=O)c4ccc(C(C)(C)C)cc4)c3)nc2s1,·,·,·,-6
O=C(NCC(c1ccc(F)cc1)N1CCOCC1)c1ccc(-c2ccccc2)cc1 (stereo unspecified),-3,0%,-9,0
Cc1ccc(CSc2c(C)cnc3c2c(=O)n(C)c(=O)n3C)cc1,·,·,·,7
COC(=O)N/N=C/c1cc([N+](=O)[O-])cc(Br)c1O,10,0%,-98*,-15
O=S(=O)(c1ccc(Cl)s1)N1CCN(Cc2ccccc2)CC1,?,-1%,-59*,-10
CN(C)CC/C=C1\c2ccccc2COc2ccccc21,-8,0%,-77*,-89
COc1nc(-c2ccccc2)cc(-c2ccc(OC)c(OC)c2)n1,-22,0%,55,98*
